Reference: PubChem BioAssay (NCI)
This is part of a sample that, as a whole, favours compounds with a hit. Of some 83,000 tested, about 20% had one in any assay.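 Percent growth is the endpoint: 0 to 100 indicates growth inhibition (40 means 60% inhibition), 0 means no net growth, and negative values indicate cell death.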 A number with no mark means an inactive call. Calls of active or inactive are those of the source. How the source made its calls: active means growth percent below 10; inactive means the rest.

How the values were obtained:
Assay in all cases: NCI-60 one-dose screen, 48 h (100 = growth as untreated, 0 = no growth, -100 = all killed)
Details in all cases: 10 µM unless noted
SK-MEL-2 melanoma = test system: SK-MEL-2 melanoma
EKVX NSCLC = test system: EKVX NSCLC
SN12C renal = test system: SN12C renal
UO-31 renal = test system: UO-31 renal
TK-10 renal = test system: TK-10 renal
ACHN renal = test system: ACHN renal
CAKI-1 renal = test system: CAKI-1 renal
A498 renal = test system: A498 renal
CCRF-CEM leukemia = test system: CCRF-CEM leukemia
MOLT-4 leukemia = test system: MOLT-4 leukemia

| SMILES | growth (SK-MEL-2 melanoma) | growth (EKVX NSCLC) | growth (SN12C renal) | growth (UO-31 renal) | growth (TK-10 renal) | growth (ACHN renal) | growth (CAKI-1 renal) | growth (A498 renal) | growth (CCRF-CEM leukemia) | growth (MOLT-4 leukemia) |
| --- | --- | --- | --- | --- | --- | --- | --- | --- | --- | --- |
| CC(C)COc1nc2c(c(=O)n(C)c(=O)n2C)n1C | 36.1% | 95.1% | 99.8% | 94.7% | 105% | 102% | 107% | 84.7% | 97.5% | – |
| Oc1c(I)cc(I)cc1CNCCN(Cc1ccccn1)Cc1ccccn1 | -52.4% (active) | -10.3% (active) | 16% | -89.4% (active) | -91.5% (active) | -84% (active) | -92.2% (active) | -88.2% (active) | -10.1% (active) | – |
| Nc1c(C(=O)Nc2ccncc2)sc2nc3c(cc12)C(O)CCC3 (configuration not stated) | 97.4% | 99.9% | 96.3% | 81.8% | 91% | 96.4% | 99.6% | 112% | 94.6% | – |
| C1CN(SSN2CCOCC2)CCO1 | 63.1% [100 µM] | 13.1% [100 µM] | -74.7% [100 µM] (active) | -37.5% [100 µM] (active) | -72.8% [100 µM] (active) | -70.1% [100 µM] (active) | -48.4% [100 µM] (active) | 75.8% [100 µM] | 11.8% [100 µM] | – |
| COc1ccc(C(=O)/C=C/c2c(C(F)(F)F)nc3ccccn23)cc1OC | 31.3% | 8.13% (active) | 16.1% | 25.9% | 29.9% | -41.1% (active) | -5.18% (active) | 65.8% | 14.9% | – |
| COc1cc2c(c(OC)c1OC)CCC(c1cccc(C(=O)Nc3ccc(C#N)cc3)c1)O2 (configuration not stated) | 50.7% | 60.1% | 46.6% | 25% | 57.6% | 39.8% | 43.4% | 50.8% | 10.5% | – |
| COc1ccc(/C=N\Nc2nc(SCCC(C)C)nc(-c3ccc(OC)cc3)c2C#N)cc1 | 103% | 44.8% | 32.2% | -41.4% (active) | 11.2% | -41.5% (active) | 17% | 98.5% | 31.4% | – |
| COc1ccc(NC(=O)c2sc3nc(C)c(C(=O)/C=C/c4ccccc4)cc3c2N)cc1 | 88.7% | 87.1% | 17.6% | 17.7% | 80.5% | 50.3% | 29% | 21% | 3.56% (active) | – |
| CCCCCCC12CCC(=O)N1CCc1cncn12 (configuration not stated) | 108% | 99.9% | 102% | 109% | 92.5% | 109% | 109% | 99.2% | 95.4% | – |
| CSc1oc(C)nc1[P+](c1ccccc1)(c1ccccc1)c1ccccc1 | 84.4% | 73.8% | 82.2% | 102% | 88.2% | 97.6% | 88% | 64.5% | 51.8% | – |
| CCN(CC)CCn1c2ccc(OC)cc2c2sc3cc(OC)ccc3c(=O)c21 | 63.5% | 41.3% | 24.6% | 8.29% (active) | 49.2% | -38.8% (active) | 48.3% | 15.6% | 15% | – |
| CCNCCNc1cc(-c2ccc(C(F)(F)F)cc2)c(C#N)c2nc3ccccc3n12 | -47.6% (active) | -66% (active) | -62% (active) | -88.3% (active) | -67.3% (active) | -88.8% (active) | -96.9% (active) | -88.4% (active) | -42.9% (active) | – |
| COC(=O)[C@@H](CCCCNC(=O)[C@]12CCC(C)(C)C[C@@H]1C1=CC[C@@H]3[C@@]4(C)C/C(=C/c5ccco5)C(=O)C(C)(C)[C@@H]4CC[C@@]3(C)[C@]1(C)CC2)NC(=O)[C@]12CCC(C)(C)C[C@@H]1C1=CC[C@@H]3[C@@]4(C)C/C(=C/c5ccco5)C(=O)C(C)(C)[C@@H]4CC[C@@]3(C)[C@]1(C)CC2 | 108% | 105% | 98.7% | 79.2% | 102% | 107% | 98.5% | 116% | 99.3% | – |
| CCOC(=O)c1cc(C)n(-c2ccc(C(=O)O)cc2)c1C | 32% | 118% | 87.9% | 86.7% | 93.5% | 2.34% (active) | 79.7% | 111% | 92.2% | 92.3% |
| O=C(Nc1ccc(Oc2cccc(Cl)c2)c(Cl)c1)c1cnccn1 | 43.6% | 53.2% | 44.4% | 37.3% | 56.4% | 40% | 21.6% | 50.2% | 16.6% | 26.2% |
| Nc1nc2ccccc2c2c(=O)c3cccc(Cl)c3sc12 | 108% | 83.8% | 82.4% | 75.4% | 83.6% | 86.8% | 79% | 122% | 96.3% | 104% |
| CC(=O)O[C@H]1CC2CCC3C(CC[C@@]4(C)C3C[C@H]([N+]3(C)CCCCC3)[C@@H]4OC(C)=O)[C@@]2(C)C[C@@H]1N1CCCCC1 (some centres not stated) | 111% | 97.7% | 93% | 83.3% | 108% | 104% | 88.1% | 111% | 103% | 98.9% |
| CCOC(=O)c1ccc2c(c1)nc(-c1ccccc1)n2C1CCCCC1 | 86.1% | 83% | 105% | 84% | 116% | 112% | 101% | 97.8% | 79.4% | 85.5% |
| Cc1[nH]c(C(=O)Nc2ccccc2OC2CCNCC2)c(Cl)c1Cl | 24.2% | 43% | -53.2% (active) | -75.8% (active) | -3.07% (active) | -19.2% (active) | 1.32% (active) | 67.6% | 1.15% (active) | 4.46% (active) |
| N#CC1=C(N)Oc2c(sc3c(Br)cccc23)C1c1ccc(Cl)cc1 (configuration not stated) | -2.16% (active) | 34.3% | 30% | 34.2% | 37.8% | 43.6% | 39.3% | 16.3% | 13.7% | 3.26% (active) |
| C=CCc1c(O)c(C(=O)/C=C/c2ccccc2)c(OC)c2ccoc12 | 11.5% | 64.6% | 57% | 50.9% | 38.8% | 51.7% | 13.1% | -10.9% (active) | 21.3% | 15.3% |
| CC(C)c1ccc(-n2c(=S)[nH]c3sc4cc(O)ccc4c3c2=O)cc1 | 121% | 103% | 99.5% | 77% | 123% | 99% | 91.7% | 61.5% | 103% | 98% |
| Nc1ncc(-c2ccc3ncnc(Nc4cccc(Cl)c4)c3c2)cn1 | 50.1% | 1.79% (active) | 45.9% | 26.2% | -14.8% (active) | 21.5% | 25.6% | -9.82% (active) | 40.5% | 21.7% |
| CCOC(=O)c1cc(C(=O)c2cc(OC)c(OC)c(OC)c2)n2ncccc12 | 57.7% | 37.6% | 53.6% | 39.8% | 54% | 51.6% | 38.1% | -5.24% (active) | 11% | 18.5% |
| N=C(N)c1ccc(-c2ccc(-c3ccccc3)o2)cc1 | -86.6% (active) | -18.1% (active) | -39.5% (active) | -82.2% (active) | -77.4% (active) | -65.9% (active) | -1.49% (active) | -21.9% (active) | -39.4% (active) | -56.2% (active) |
